The text below walks through data of PubChem BioAssay AID624267 (The Scripps Research Institute Molecular Screening Center, 2012).

Where “and” joins values, the source holds several entries; their conditions need not be identical. Identical values can stand only once. The whole screen tested about 360,000 compounds, of which about 1,400 (0.39%) were called active. The entries come from a sample that favours actives as a whole. Values without a mark were called inactive. No stated cut-off is given here; in the data, active means inhibition above about 21%; inactive means the rest.

In the experiment the target is Receptor-interacting serine/threonine-protein kinase 2 (Homo sapiens) (UniProt O43353). Briefly: inhibitors of RIPK2 association with NOD2 – fluorescence, CHO cells, BLA complementation, primary screen (AID 624267).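 Further: 0% = vehicle only and 100% = reference blocker.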 Particulars: CHO BLA complementation NOD2-RIPK2, CCF4 ratio; at 4.98 µM; stronger effect = higher value.
Receptor-interacting serine/threonine-protein kinase 2 (Homo sapiens), sequence (O43353 whole entry, looked up): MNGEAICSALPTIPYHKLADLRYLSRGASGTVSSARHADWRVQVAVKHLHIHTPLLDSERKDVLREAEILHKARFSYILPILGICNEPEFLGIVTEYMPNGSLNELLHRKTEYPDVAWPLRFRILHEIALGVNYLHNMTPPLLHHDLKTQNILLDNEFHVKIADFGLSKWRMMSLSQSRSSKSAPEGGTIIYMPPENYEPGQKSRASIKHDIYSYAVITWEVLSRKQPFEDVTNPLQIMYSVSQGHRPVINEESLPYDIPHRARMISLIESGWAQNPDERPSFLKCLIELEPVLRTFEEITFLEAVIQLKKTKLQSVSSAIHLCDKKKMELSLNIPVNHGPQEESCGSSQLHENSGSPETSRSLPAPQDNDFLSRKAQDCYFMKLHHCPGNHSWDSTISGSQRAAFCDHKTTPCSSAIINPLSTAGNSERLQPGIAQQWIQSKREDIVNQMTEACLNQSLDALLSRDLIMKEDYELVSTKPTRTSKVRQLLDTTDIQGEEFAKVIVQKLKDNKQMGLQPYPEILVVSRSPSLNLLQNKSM
On to `CC(C)(C)C1CCC(C(=O)NCC(c2cccs2)N2CCOCC2)CC1` (stereo not drawn), for which the inhibition is 2.5%.

Regarding `CN(C)CCCNC(=S)N1CCC(c2nc3ccccc3[nH]2)CC1`, the inhibition was -7.82%. Then `CCOC(=O)C1=C(C)N(C[C@@H]2CC[C@@H](Cc3ccc(-c4ccccc4)cc3)O2)C(=O)NC1c1ccc([N+](=O)[O-])cc1` (stereo partly drawn), with 22.2% (active); and `COC(=O)c1ccccc1N=NNc1ccc([N+](=O)[O-])cc1`, with 2.92%; and `CCOc1ccc(S(=O)(=O)N2CCN(C(=O)c3oc4ccccc4c3C)CC2)cc1`, with -8.52%. Then `Cc1ccc2[nH]c(C)c(CCNC(=O)NC3CCCCC3)c2c1`, with 10.4%. Regarding `COc1ccccc1Oc1ccc(N2CC(C(=O)OCC(=O)c3ccc(F)cc3)CC2=O)cc1` (stereo not drawn), the inhibition was -13.1%.

With `Cn1c(SCC(=O)NC2CCCCC2)nnc1-c1ccc(N)cc1`, the inhibition was -8.42%. For `COc1ccc(C2=CC(c3cccc(OC)c3)n3nnnc3N2)cc1` (stereo not drawn) the value was 26.8% (active); for `COc1cc(C(O)c2nc(-c3cccc(C(=O)O)c3)cs2)ccc1F` (stereo not drawn), -2.31%; for `Cc1ccccc1CNC(=O)CCC(=O)N1Cc2ccccc2Oc2ncccc21`, -3.11%. In the case of `Cc1cccc(-n2ncc(Cl)c(Cl)c2=O)c1`, the inhibition is 32.6% (active). Then `Cc1cc(C)n(CC(O)COc2ccc(C(C)(C)C)cc2)n1` (stereo not drawn), with -8.7%.

On to `O=[N+]([O-])c1c(NCCO)cc(Sc2nc3ccccc3s2)c2nonc12`, for which the inhibition was 86.9% (active). For `O[C@H]1CN(Cc2cccs2)[C@@H](c2ccc(Cl)cc2)C[C@@H]1n1cc(C2CC2)nn1` the value was 5.68%; for `Cc1cccc(NC(=O)Cn2c(=O)n(Cc3ccccc3)c(=O)c3c(C)c(C)sc32)c1`, -1.85%; for `O=C(NN1C(=O)C2C3C=CC(O3)C2C1=O)c1ccccc1` (stereo not drawn), -0.12%. Then `CN1CCN(/N=C2/C(=O)Nc3ccc([N+](=O)[O-])cc32)CC1`, with 1.73%; and `O=C(CCCN1C(=O)CSc2ncccc21)N1CCN(c2cccc(C(F)(F)F)c2)CC1`, with 3.16%; and `N#Cc1cccc(NC(=O)COC(=O)c2ccccc2C(=O)c2ccc(Cl)c([N+](=O)[O-])c2)c1`, with 39.9% (active). Then `COc1ccc(CCNS(=O)(=O)c2ccc(F)cc2)cc1OC`, with -9.46%; and `Cc1nnc(SCC(=O)NC2CCCC2)s1`, with -7.66%; and `O=[N+]([O-])c1ccc(C(S(=O)(=O)Cc2ccccc2)S(=O)(=O)Cc2ccccc2)cc1`, with -0.41%.

In the case of `O=S(=O)(c1ccc2c(c1)OCCO2)N1CCc2ccccc21`, the inhibition was -1.2%.

Turning to `O=[N+]([O-])c1ccc(N2CCN(c3ccc(O)cc3)CC2)c(Cl)c1`, the inhibition is -4.55%. Then `Cc1ccc(S(=O)(=O)Nc2ccc3c(c2)C(=O)N([C@H](C)CO)C[C@@H](C)[C@@H](CN(C)C(=O)Nc2cccc4ccccc24)O3)cc1`, with -59.7%; and `O=[N+]([O-])c1cc(S(=O)(=O)NCCc2ccccn2)ccc1Cl`, with 5.34%; and `CC(=O)N1CCN(S(=O)(=O)c2cccc(C(=O)NC3CCC(C)CC3)c2)CC1` (stereo not drawn), with -9.28%.

In the case of `CCc1nn(CCCC(=O)Nc2ccc(C)cc2C)c(=O)c2cc3occc3n12`, the inhibition is 4.65%.

On to `Cc1ccnc(NS(=O)(=O)c2ccc(NC(=O)c3oc4ccccc4c3C)cc2)n1`, for which the inhibition was 7.08%. For `COc1ccc(NC(=O)COC(=O)c2n[nH]c3ccccc23)c(OC)c1`, the inhibition is 2.43%. In the case of `O=C1C(=O)N(CC2COc3ccccc3O2)c2ccccc21` (stereo not drawn), the inhibition was 22.5% (active). Then `Cc1ccc(N(C(=O)c2sc(C)nc2C)C(C(=O)NC(C)(C)C)c2ccncc2)cc1` (stereo not drawn), with -19.7%. Take `CC(=O)Nc1ccc(C=Cc2ccc([N+](=O)[O-])cc2)cc1`: the inhibition was 23.5% (active). For `COc1ccc(C)cc1NC(=O)CCS(=O)(=O)c1cccc2nonc12` the value was 4.16%; for `CCCCC(CC(C)O)c1n[nH]c(=S)n1-c1ccccc1` (stereo not drawn), -17.4%. Regarding `CCOc1ccc(S(=O)(=O)NCc2ccc3c(c2)OCO3)cc1C`, the inhibition is -3.55%.

For the compound `O=C(/C=C/Sc1ncn[nH]1)c1ccc(Cl)cc1`, the inhibition is 21.3% (active). Then `O=C(CCNc1n[nH]c(=O)[nH]c1=O)N/N=C\c1ccc(Br)cc1`, with -5.19%.

In the case of `COCCCN(C(=S)Nc1c(C)cc(C)cc1C)C(C)c1ccncc1` (stereo not drawn), the inhibition was -3.93%. In the case of `COc1ccc(-c2nc3cnccn3c2NC2CCCCC2)cc1-c1cccc(Cl)c1`, the inhibition was 27.1% (active) and 52.4% (active). For `Cc1ccc(S(=O)(=O)N2CCN(C(=O)c3cc(S(=O)(=O)N4CCOCC4)ccc3F)CC2)cc1` the value was -18.2%. Then `O=[N+]([O-])c1ccc(Oc2ccc(F)cc2Br)c2ccncc12`, with -1.06%. Then `CCCCCNC(=O)C(c1ccc(OC)cc1)n1c(=O)c(-c2ccccc2)nc2ccccc21` (stereo not drawn), with -13.6%. `CCc1cccc(C)c1NS(=O)(=O)c1c(C)nc2sccn2c1=O`: the inhibition was 6.35%. Regarding `O=[N+]([O-])c1ccc(N/N=C/c2ccccc2)cc1`, the inhibition is 24.8% (active). Take `COCCN(C(=O)CSCc1ccc(C)cc1)c1c(N)n(CC(C)C)c(=O)[nH]c1=O`: the inhibition is -4.76%. Then `O=C(NN=Cc1ccc(N2CCOCC2)cc1)c1cc2ccccc2cc1O`, with 30.5% (active). Consider `Cc1cccc2sc(N(CCCN(C)C)C(=O)CCS(=O)(=O)c3ccccc3)nc12`, for which the inhibition was 24.6% (active). Then `O=C(Nc1ccc(CSc2ccccc2)cc1)c1ccc(CN2CCOCC2)cc1`, with -2.26%; and `Cc1ccccc1CS(=O)(=O)CC1(O)CCN(C(=O)c2cccc(C(F)(F)F)c2)CC1`, with -2.24%.

As for `Cc1ccc(S(=O)(=O)NC(=O)N2CCCN(Cc3ccc(F)cc3)CC2)cc1`, the inhibition was 8.13%. As to `Nc1cccc2c1C(=O)N(Cc1nnc(-c3ccccc3Br)o1)C2=O`, the inhibition is 27.5% (active). For `CC(Oc1ccccc1)C(=O)Nc1oc(-c2ccco2)c(-c2ccco2)c1C#N` (stereo not drawn) the value was -14.4%. For `FC(F)Oc1ccccc1C1CC(c2ccc(Br)s2)Nc2ncnn21` (stereo not drawn) the value was -2.05%. In the case of `CC1CC(C)CN(S(=O)(=O)c2cccc(C(=O)N3C(=O)c4cccc(N)c4C3=O)c2)C1` (stereo not drawn), the inhibition is 30.1% (active). For `CCOc1ccccc1C1CC(c2ccccc2)Nc2nc(N)nn21` (stereo not drawn) the value was -8.78%; for `Cc1cc(C)nc(NC(=O)Nc2ccccc2C(F)(F)F)n1`, 7.62%.

As to `CCOC(=O)Cc1c(C)nc2c(C#N)c(C)nn2c1C`, the inhibition was 1.59%. For `COc1ccc(-c2nc3cnccn3c2NC(C)(C)CC(C)(C)C)cc1O` the value was 7.55%; for `COCCCNC(=O)Cn1c(=O)n(Cc2ccccc2Cl)c(=O)c2cc(OC)c(OC)cc21`, -13.8%; for `OC(CN=c1sc2ccccc2n1CC(O)COc1ccccc1)COc1ccccc1` (stereo not drawn), -11.1%. For `Oc1ccc2ccc3cccc[n+]3c2c1` the value was 23.5% (active); for `O=C(O)/C=C/C(=O)NNc1ccc([N+](=O)[O-])cc1`, -11.2%. For `Cc1ccc(C(=O)N/N=C/c2sc(=O)n(Cc3cccc(C(=O)O)c3)c2Cl)cc1` the value was -4.49%; for `O=C(CN1CCN(S(=O)(=O)c2ccc(F)cc2)CC1)NC1CC1`, 0.22%; for `CC(=O)Nc1ccc(CNc2nc(NCCN(C)C)nc3cc(-c4ccccc4)sc23)cc1`, 11.1%.

Consider `CNC(=O)n1ccc(C(=O)N2CCCCC2)n1`, for which the inhibition is 1.22%. For `CCOC(=O)C1=C(C)NC2=C(C(=O)CC(C)(C)C2)C1c1ccsc1` (stereo not drawn) the value was 2.36%.

In the case of `CCOC(=O)C1(Cc2cccc(OC)c2)CCN(Cc2csc(C(C)=O)c2)CC1`, the inhibition is -2.05%. Then `COc1cc(/C=C(\C#N)c2nc3c(s2)CC(C)CC3)ccc1O` (stereo not drawn), with 23.2% (active); and `O=C(CS(=O)(=O)Cc1ccccc1)Nc1cccnc1`, with -7.99%.

For `O=C(Nc1ccccc1)c1nnsc1S(=O)(=O)c1ccc(Cl)cc1`, the inhibition is 56.9% (active). Then `O=C(NC(=S)NC1CCSC1=O)c1ccccc1F` (stereo not drawn), with -9.93%; and `CCOc1ccc(/C(O)=C2/C(=O)C(=O)N(Cc3cccnc3)C2c2ccc(N(C)C)cc2)c(C)c1` (stereo not drawn), with -5.35%. Then `O=C(Cn1nc(C(=O)O)c2ccccc2c1=O)Nc1ccc(F)cc1`, with -5.34%. For `COc1cc2[nH]c(O)c(C=O)c2cc1OC` the value was -11.7%; for `O=S(=O)(c1ccc(OCC(O)CN2CCN(c3ccccc3Cl)CC2)cc1)N1CCOCC1` (stereo not drawn), -2.63%; for `COc1ccccc1N1N=C(c2cccs2)CC1c1ccccc1` (stereo not drawn), 49.9% (active).

For the compound `COCCCn1c(SCc2cccc(OC)c2)nc2cc(OC)c(OC)cc2c1=N`, the inhibition was 12.2%. For `C/C(=N\NS(=O)(=O)c1ccc(Cl)cc1)c1ccc(NC(=O)c2ccco2)cc1` the value was 7.02%. With `COc1ccc(C)cc1NC(=S)Nc1ccccc1SC`, the inhibition was -5.8%.

On to `COc1ccc(-c2nc3cc(C)ccn3c2NC2CCCCC2)cc1SC1CCCCC1`, for which the inhibition was -6.71% and 17.4%.

On to `Cc1cc2oc3ccc(NCCC4CCCN4C)cc3c(=O)c2cc1C` (stereo not drawn), for which the inhibition was 41.2% (active). For `COc1cc(C)c(C(C)C)cc1S(=O)(=O)n1ccnc1`, the inhibition was -1.8%. Regarding `CC(C=Cc1ccccc1)=NNS(=O)(=O)c1ccc([N+](=O)[O-])cc1`, the inhibition was 3.79%. For `CC(C)(C)C(=O)/C(C#N)=C/c1ccc(O)cc1` the value was -19.2%. With `COc1cc(/C=N/NC(=O)Nc2ccccc2)ccc1OCCOc1ccccc1C`, the inhibition was 9.59%. In the case of `CC(C)CNC(=S)NNC(=O)c1nn(C)cc1Cl`, the inhibition was -4.5%.

For the compound `O=C(COc1nsnc1N1CCOCC1)Nc1ccccc1Cl`, the inhibition was -6.94%.

Take `COCCNC(=O)C(c1ccc(C)o1)N(Cc1cccs1)C(=O)c1snc(C(N)=O)c1N` (stereo not drawn): the inhibition was -22%. Then `N#Cc1cc([N+](=O)[O-])ccc1NC(=O)COC(=O)c1cnccn1`, with -8.54%; and `CC(C)N(Cc1nnc(-c2ccccc2Br)o1)C(=O)c1cc(Cl)nc2ccccc12`, with -10.3%.

A word on the inhibition: it is the relative decrease from the control value, in per cent.
